# Reference: ChEMBL document CHEMBL1961873, “Compounds: GSK PKIS; Assays: Nanosyn kinase panel” (2012)
# What was measured:
# [1] = molecular target: Sphingosine kinase 1 (Homo sapiens) (UniProt Q9NYA1); conditions: at 1 µM;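 note: mean SPHK1 inhibition value reported from the GSK PKIS kinase panel screen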
# [2] = molecular target: T1, Sphingosine kinase 2 (Homo sapiens) (UniProt Q9NRA0); conditions: at 0.1 µM
# T1 sequence (whole entry): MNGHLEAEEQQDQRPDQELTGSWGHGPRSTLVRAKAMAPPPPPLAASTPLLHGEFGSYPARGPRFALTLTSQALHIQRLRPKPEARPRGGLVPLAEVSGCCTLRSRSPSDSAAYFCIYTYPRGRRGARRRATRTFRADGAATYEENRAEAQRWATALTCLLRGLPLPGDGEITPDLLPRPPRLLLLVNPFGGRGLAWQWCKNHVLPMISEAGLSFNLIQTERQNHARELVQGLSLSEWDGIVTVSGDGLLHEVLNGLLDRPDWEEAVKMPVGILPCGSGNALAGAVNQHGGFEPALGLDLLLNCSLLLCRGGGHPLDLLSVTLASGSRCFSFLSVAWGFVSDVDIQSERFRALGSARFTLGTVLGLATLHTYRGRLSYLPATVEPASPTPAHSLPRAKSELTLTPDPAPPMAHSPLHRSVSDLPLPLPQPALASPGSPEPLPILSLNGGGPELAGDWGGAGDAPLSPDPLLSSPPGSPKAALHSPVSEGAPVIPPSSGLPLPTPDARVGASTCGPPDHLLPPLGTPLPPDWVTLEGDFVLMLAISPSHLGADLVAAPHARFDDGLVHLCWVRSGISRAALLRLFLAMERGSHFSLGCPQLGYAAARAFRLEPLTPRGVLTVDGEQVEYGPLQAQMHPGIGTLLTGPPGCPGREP
# [3] = molecular target: T1, Sphingosine kinase 2 (Homo sapiens); conditions: at 1 µM
# [4] = molecular target: Casein kinase II subunit alpha (Homo sapiens) (UniProt P68400); conditions: at 0.1 µM
# [5] = molecular target: Casein kinase II subunit alpha (Homo sapiens) (UniProt P68400); conditions: at 1 µM
# [6] = molecular target: T2, Inhibitor of nuclear factor kappa-B kinase subunit alpha (Homo sapiens) (UniProt O15111); conditions: at 0.1 µM
# T2 sequence (whole entry): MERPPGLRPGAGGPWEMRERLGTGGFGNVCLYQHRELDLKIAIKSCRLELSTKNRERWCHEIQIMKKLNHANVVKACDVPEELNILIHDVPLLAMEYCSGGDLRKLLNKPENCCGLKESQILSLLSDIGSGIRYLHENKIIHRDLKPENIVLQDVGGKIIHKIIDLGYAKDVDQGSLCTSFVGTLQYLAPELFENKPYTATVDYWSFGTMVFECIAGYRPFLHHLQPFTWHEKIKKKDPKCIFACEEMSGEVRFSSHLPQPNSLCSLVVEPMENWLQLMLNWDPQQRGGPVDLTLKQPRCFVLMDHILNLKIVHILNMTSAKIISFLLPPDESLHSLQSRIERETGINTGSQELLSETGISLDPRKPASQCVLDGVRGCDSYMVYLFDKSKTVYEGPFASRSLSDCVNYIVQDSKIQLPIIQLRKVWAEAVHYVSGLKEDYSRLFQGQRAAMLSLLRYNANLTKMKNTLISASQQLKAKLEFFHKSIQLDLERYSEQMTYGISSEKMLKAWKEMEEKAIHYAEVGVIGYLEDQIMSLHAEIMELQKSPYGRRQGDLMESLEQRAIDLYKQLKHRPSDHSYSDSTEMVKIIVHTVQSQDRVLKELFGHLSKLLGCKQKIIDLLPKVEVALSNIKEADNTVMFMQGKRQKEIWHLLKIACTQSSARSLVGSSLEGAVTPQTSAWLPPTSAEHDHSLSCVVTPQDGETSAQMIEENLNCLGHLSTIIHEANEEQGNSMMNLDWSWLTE
# [7] = molecular target: T2, Inhibitor of nuclear factor kappa-B kinase subunit alpha (Homo sapiens); conditions: at 1 µM
# [8] = molecular target: T3, Inhibitor of nuclear factor kappa-B kinase subunit beta (Homo sapiens) (UniProt O14920); conditions: at 0.1 µM
# T3 sequence (whole entry): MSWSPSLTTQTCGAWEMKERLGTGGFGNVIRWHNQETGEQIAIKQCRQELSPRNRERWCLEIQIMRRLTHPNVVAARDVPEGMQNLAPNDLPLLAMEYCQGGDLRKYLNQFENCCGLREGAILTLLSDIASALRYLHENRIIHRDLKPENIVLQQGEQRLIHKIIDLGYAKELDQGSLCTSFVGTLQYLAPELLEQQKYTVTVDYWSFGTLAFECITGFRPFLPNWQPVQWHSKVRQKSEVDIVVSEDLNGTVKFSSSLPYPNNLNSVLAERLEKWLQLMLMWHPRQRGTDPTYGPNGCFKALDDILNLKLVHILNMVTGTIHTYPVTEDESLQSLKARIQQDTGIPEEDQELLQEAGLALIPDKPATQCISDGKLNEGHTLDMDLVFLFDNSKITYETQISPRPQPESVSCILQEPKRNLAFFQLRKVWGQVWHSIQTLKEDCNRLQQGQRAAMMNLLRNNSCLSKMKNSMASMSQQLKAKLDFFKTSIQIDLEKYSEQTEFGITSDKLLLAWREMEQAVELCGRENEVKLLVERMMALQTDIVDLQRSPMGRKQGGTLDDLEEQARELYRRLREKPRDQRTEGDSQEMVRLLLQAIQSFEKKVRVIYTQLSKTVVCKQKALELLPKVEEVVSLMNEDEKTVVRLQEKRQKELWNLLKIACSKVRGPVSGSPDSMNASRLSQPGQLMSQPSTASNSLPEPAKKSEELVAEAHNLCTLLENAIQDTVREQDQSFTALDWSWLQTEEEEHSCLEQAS
# [9] = molecular target: T3, Inhibitor of nuclear factor kappa-B kinase subunit beta (Homo sapiens); conditions: at 1 µM
# [10] = molecular target: T4, Inhibitor of nuclear factor kappa-B kinase subunit epsilon (Homo sapiens) (UniProt Q14164); conditions: at 0.1 µM
# T4 sequence (whole entry): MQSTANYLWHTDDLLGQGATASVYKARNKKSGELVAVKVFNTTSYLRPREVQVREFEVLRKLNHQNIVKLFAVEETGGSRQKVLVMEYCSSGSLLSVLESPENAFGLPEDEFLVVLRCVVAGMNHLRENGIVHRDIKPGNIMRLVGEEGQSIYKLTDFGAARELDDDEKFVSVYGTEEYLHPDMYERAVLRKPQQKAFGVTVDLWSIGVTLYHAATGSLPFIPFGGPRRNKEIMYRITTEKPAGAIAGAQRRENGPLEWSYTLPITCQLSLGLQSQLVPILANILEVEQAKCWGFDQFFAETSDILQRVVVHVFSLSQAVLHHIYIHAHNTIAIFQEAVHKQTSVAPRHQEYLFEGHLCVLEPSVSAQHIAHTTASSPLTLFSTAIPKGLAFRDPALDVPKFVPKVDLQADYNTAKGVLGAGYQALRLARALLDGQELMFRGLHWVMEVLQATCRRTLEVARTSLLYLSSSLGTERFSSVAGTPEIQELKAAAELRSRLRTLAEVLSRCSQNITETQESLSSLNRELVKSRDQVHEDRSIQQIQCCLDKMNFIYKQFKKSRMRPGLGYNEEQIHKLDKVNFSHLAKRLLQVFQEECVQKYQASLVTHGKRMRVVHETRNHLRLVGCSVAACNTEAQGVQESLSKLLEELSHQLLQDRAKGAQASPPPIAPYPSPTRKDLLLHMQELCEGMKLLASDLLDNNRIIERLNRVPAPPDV
# [11] = molecular target: T4, Inhibitor of nuclear factor kappa-B kinase subunit epsilon (Homo sapiens); conditions: at 1 µM
# [12] = molecular target: T5, Serine/threonine-protein kinase Nek1 (Homo sapiens) (UniProt Q96PY6); conditions: at 0.1 µM
# T5 sequence (whole entry): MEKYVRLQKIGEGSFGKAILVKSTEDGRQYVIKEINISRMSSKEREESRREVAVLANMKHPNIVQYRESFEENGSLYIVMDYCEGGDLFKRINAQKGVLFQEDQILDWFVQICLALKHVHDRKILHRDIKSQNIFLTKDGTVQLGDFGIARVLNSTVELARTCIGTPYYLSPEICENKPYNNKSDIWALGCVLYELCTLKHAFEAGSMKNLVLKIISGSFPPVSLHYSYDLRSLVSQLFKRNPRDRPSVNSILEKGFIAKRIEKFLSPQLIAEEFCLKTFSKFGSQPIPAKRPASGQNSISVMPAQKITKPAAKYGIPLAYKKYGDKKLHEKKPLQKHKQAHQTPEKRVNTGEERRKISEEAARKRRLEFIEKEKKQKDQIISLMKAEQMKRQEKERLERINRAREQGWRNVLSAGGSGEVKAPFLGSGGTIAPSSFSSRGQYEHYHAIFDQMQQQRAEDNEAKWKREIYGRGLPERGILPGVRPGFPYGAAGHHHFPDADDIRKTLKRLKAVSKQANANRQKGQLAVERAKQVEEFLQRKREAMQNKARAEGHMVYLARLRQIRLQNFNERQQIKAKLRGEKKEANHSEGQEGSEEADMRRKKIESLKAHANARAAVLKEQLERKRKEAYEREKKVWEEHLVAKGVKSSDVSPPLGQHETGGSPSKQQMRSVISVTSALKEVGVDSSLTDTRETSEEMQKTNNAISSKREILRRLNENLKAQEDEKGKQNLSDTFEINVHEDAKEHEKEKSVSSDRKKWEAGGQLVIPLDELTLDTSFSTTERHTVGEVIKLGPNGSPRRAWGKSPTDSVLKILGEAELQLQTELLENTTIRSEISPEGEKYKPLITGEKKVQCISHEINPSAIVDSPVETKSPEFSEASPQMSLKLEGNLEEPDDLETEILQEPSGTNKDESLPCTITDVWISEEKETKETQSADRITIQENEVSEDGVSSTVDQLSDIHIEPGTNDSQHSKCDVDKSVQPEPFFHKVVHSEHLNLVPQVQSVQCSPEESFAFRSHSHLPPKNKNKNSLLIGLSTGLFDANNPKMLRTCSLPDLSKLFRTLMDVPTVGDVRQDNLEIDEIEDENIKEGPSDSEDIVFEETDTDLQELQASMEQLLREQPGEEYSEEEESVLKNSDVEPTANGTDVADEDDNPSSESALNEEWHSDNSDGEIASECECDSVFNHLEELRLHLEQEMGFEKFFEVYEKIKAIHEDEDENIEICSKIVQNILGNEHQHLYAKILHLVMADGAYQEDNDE
# [13] = molecular target: T5, Serine/threonine-protein kinase Nek1 (Homo sapiens); conditions: at 1 µM
# [14] = molecular target: T6, Serine/threonine-protein kinase Nek2 (Homo sapiens) (UniProt P51955); conditions: at 0.1 µM
# T6 sequence (whole entry): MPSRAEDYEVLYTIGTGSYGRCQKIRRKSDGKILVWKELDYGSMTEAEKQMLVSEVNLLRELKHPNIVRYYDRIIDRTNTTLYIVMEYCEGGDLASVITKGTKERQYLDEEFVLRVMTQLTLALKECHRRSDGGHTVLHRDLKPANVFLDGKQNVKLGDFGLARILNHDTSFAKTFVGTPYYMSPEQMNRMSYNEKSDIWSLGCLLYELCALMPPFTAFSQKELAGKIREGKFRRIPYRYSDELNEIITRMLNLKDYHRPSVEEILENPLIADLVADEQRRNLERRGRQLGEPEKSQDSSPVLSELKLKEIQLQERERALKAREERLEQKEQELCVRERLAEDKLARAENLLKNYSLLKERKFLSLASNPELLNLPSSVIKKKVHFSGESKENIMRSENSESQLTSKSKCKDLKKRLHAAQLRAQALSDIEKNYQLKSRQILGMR
# [15] = molecular target: T6, Serine/threonine-protein kinase Nek2 (Homo sapiens); conditions: at 1 µM
# [16] = molecular target: Serine/threonine-protein kinase Nek6 (Homo sapiens) (UniProt Q9HC98); conditions: at 0.1 µM
# [17] = molecular target: Serine/threonine-protein kinase Nek6 (Homo sapiens) (UniProt Q9HC98); conditions: at 1 µM
# [18] = molecular target: Serine/threonine-protein kinase Nek7 (Homo sapiens) (UniProt Q8TDX7); conditions: at 0.1 µM
# [19] = molecular target: Serine/threonine-protein kinase Nek7 (Homo sapiens) (UniProt Q8TDX7); conditions: at 1 µM
# [20] = molecular target: T7, Serine/threonine-protein kinase Nek9 (Homo sapiens) (UniProt Q8TD19); conditions: at 0.1 µM;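 note: reported value is the mean percent inhibition of NEK9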
# T7 sequence (whole entry): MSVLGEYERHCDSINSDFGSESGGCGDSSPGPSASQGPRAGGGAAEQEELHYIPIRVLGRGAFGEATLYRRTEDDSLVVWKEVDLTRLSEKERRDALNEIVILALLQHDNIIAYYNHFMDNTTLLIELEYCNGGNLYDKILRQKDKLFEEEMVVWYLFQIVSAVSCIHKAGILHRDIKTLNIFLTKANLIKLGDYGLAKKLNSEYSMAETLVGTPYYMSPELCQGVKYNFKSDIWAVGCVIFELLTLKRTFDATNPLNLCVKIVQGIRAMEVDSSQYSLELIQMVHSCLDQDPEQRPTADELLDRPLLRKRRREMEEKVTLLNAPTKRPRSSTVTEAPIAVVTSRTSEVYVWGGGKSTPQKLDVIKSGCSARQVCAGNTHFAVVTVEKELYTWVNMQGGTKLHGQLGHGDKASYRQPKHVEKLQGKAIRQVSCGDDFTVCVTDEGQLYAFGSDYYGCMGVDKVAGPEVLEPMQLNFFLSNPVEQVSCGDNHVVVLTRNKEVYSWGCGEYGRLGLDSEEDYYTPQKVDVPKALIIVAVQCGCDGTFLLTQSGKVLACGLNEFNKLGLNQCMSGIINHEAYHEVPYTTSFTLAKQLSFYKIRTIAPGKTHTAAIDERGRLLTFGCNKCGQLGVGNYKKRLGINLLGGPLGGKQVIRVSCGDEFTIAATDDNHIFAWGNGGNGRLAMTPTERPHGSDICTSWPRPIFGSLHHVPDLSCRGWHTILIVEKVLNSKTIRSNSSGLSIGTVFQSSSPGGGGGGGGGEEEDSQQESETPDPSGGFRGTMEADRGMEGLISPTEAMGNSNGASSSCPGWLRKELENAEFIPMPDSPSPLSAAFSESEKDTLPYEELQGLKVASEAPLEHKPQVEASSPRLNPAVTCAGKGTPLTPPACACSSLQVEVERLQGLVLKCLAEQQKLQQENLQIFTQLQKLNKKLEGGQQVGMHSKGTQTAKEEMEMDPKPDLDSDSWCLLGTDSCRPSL
# Serine/threonine-protein kinase Nek6 (Homo sapiens), sequence (Q9HC98 whole entry): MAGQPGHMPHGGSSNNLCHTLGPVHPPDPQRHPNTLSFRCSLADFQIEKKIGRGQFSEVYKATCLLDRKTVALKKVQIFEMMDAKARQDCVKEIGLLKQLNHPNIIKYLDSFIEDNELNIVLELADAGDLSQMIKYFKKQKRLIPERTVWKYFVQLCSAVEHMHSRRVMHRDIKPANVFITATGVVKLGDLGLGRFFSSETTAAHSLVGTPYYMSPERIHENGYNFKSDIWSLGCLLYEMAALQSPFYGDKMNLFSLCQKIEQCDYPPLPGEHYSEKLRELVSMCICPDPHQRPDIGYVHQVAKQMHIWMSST
# Serine/threonine-protein kinase Nek7 (Homo sapiens), sequence (Q8TDX7 whole entry, looked up): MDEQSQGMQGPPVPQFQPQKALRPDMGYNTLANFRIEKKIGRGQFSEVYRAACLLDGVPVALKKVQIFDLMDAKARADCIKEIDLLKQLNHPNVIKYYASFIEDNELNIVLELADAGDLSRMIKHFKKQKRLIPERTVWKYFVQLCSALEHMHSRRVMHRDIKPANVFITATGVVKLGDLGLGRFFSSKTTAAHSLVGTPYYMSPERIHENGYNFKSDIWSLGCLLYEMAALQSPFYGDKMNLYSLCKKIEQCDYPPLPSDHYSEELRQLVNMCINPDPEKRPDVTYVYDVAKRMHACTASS
# Casein kinase II subunit alpha (Homo sapiens), sequence (P68400 whole entry, looked up): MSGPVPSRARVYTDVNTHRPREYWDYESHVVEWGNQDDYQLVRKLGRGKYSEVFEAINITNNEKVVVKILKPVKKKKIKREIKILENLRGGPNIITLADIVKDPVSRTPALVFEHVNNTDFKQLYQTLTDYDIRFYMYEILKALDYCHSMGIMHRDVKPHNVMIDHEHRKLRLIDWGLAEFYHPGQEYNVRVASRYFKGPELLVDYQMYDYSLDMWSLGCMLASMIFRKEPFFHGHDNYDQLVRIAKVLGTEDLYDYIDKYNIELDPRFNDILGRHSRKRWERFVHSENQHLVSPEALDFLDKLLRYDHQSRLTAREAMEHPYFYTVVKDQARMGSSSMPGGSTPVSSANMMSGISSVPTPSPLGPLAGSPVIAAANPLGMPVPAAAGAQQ
# Sphingosine kinase 1 (Homo sapiens), sequence (Q9NYA1 whole entry): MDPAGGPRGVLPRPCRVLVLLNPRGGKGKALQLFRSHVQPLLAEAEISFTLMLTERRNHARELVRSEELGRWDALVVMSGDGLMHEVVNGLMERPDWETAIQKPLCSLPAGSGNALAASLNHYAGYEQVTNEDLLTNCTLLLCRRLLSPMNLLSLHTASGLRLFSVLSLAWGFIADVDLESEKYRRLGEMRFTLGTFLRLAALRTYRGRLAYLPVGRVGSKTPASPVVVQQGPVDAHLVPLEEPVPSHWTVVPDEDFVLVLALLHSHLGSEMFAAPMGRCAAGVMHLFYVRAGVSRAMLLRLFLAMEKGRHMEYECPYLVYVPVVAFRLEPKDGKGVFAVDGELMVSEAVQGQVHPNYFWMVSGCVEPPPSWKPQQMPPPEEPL
compound,measurement,setting,value
CN(C)CCNC(=O)Nc1ccc(N(C)c2ccnc(Nc3ccc(CS(C)(=O)=O)cc3)n2)cc1,inhibition,[1],-1.23%
same,inhibition,[2],-0.06%
same,inhibition,[3],2.33%
same,inhibition,[4],2.94%
same,inhibition,[5],0.31%
same,inhibition,[6],2.05%
same,inhibition,[7],0.39%
same,inhibition,[8],7.67%
same,inhibition,[9],1.94%
same,inhibition,[10],3.33%
same,inhibition,[11],6.21%
same,inhibition,[12],0.66%
same,inhibition,[13],2.81%
same,inhibition,[14],5.18%
same,inhibition,[15],-2.7%
same,inhibition,[16],3.4%
same,inhibition,[17],3.93%
same,inhibition,[18],3.07%
same,inhibition,[19],2.78%
same,inhibition,[20],0.16%
